# Only some compounds are listed: those with a hit (about 7.6% of all), similar ones and a draw of the others.
# ELG1 repair inh: ELG1-dependent DNA repair inhibition | 330,000 compounds, 2.3% hits | HEK293T ELG1-luciferase reporter, luminescence, 16 h; DNA damage induced by 5-fluorouridine | AID 504467 | Potency, µM (highest dose often 46.1 µM), hits mostly inhibitors; also: nearly all actives have a fitted effect of over 55% in size
#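 Step one: seed 2,000 cells per well. Step two: pin-transfer compound or DMSO alongside 5-fluorouridine. Step three: incubate 16 hr, 37 °C, 5% CO2. Step four: add ONE-Glo, wait 30 min, read luminescence.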
# RORgamma inh: inhibitors of mouse ROR gamma transcriptional activity | P51450 | Drosophila S2 Gal4-RORgamma UAS-luciferase reporter, 20 h | Potency, µM (doses to about 53.6 µM), most hits filed as inhibitors | 310,000 compounds, 5.4% hits; also: nearly all actives have a fitted effect of over 60% in size
# Target sequence (P51450 whole entry, looked up, the tested form may be a part): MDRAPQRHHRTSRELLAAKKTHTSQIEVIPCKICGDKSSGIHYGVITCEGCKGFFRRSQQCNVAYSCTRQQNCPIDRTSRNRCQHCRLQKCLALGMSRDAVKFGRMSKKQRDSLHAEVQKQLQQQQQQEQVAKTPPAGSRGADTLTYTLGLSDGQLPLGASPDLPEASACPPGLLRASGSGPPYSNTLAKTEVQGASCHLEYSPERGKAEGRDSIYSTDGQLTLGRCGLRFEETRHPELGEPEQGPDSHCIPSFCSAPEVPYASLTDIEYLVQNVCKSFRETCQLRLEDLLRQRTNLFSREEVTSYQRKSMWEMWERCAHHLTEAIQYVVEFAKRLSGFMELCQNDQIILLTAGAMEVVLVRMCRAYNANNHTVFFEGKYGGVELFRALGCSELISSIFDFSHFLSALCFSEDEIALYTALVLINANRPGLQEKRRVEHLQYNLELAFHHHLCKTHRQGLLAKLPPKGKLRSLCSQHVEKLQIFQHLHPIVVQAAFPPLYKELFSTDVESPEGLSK
#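 Schneider cells (Drosophila), stable Gal4 DBD–ROR gamma + UAS-luc; 1 hr cmpd preincubation; Cu2+ induction 700 uM final; 20 hr ambient; luminescence.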
# BRCA1 expr act: increases BRCA1 expression; MCF7-BRCA1-FFLuc reporter, luminescence, 48 h; response scale: scaled: vehicle 0%, 10 µM genistein 100%; Potency, µM (top dose mostly 46.1 µM), hits mostly activators; 380,000 compounds, 1.1% hits; AID 624202; also: nearly all actives have a fitted effect of over 80% in size
#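 MCF7-BRCA1-FFLuc, 2000 cells/well; 2 h attach, 37 °C/5% CO2; compound 48 h; luciferase substrate 15 min; luminescence end-point. Norm. to genistein 10 microM max activation and DMSO; concentration-response curves fitted.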
# VP16 counter: Gal4-VP16 reporter inhibition counter-screen; Drosophila S2 Gal4-VP16 UAS-luciferase, luminescence, 20 h; Potency, µM (series often up to 53.6 µM), hits mostly inhibitors; 310,000 compounds, 3.5% hits; AID 2546;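 also: Gal4-VP16 expression switched on by copper sulfate through the metallothionein promoter; nearly all actives have a fitted effect of over 50% in size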
# p53 reactivation: restores transcriptional activity of mutant p53 | Potency, µM (doses to about 92.2 µM), hits mostly activators | 320,000 compounds, 0.063% hits | H1299 p53-A138V BP100-luciferase reporter, luminescence, 24 h; also: nearly all actives have a fitted effect of over 45% in size
#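 H1299 (p53-null), stable ts p53-A138V + BP100-Luc; 1000 cells/well, Opti-MEM/10% FBS; cpd 4 pt, 1:5; 24 h, 37 deg C, 5% CO2; detection reagent 10 min RT; luminescence.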
# Giardia killer: kills Giardia lamblia. 340,000 compounds, 0.15% hits. Giardia lamblia trophozoite viability. AID 540267. activity change, % at 7.66 µM, hits read low; in the data active = activity change below about -80%; inconclusive = between about -30% and that limit;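 also: parasites exposed to compound for two days anaerobically before the ATP read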
#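 Trophozoites 100 cells/well + cpd; 48 hrs, 37 deg C, anaerobic. ATPLite 1-Step added, 15-30 min RT, luminescence read (ATP-based viability).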
# A number is an active result; i = inactive; ? = inconclusive; nt = no result given; [ ] = dose if it differs, or a comment. Unless noted, calls follow the shape of the dose curve; as a rule, active = well fitted curve in the direction sought with a large enough effect; inconclusive = small, poorly fitted or top-dose-only effect, or another doubt; inactive = no such curve, though single readings can be large; an effect the other way counts as inactive or inconclusive.
SMILES,ELG1 repair inh,RORgamma inh,BRCA1 expr act,VP16 counter,p53 reactivation,Giardia killer
CC(C)[C@@H](NC(=O)C1CCN(C(=O)[C@@H]2CCCN2C(=O)OC(C)(C)C)CC1)C(=O)NCc1ccc(F)cc1,i,?,i,i,i,i
Cc1ccc(NC(=O)CCCn2c(=O)[nH]c3ccsc3c2=O)cc1,i,i,i,i,?,i
S=C(NCCc1c[nH]c2ccccc12)NC1CCCCC1,i,14µM,11µM,i,i,i
NC(=S)Nc1cc2ccccc2c2ccccc12,i,11µM,i,?,i,i
COc1ccc(-n2c(-c3ccco3)n[nH]c2=S)cc1,i,i[10 µM],i,?,i,i
O=S(=O)(NCc1ccccn1)c1ccc(Cl)s1,i,8.9µM,i,?,i,i
Cc1cc(C)c(NC(=S)N(CCN2CCCCC2)Cc2ccco2)c(C)c1,i,10µM,i,i[10 µM],i,i
O=C(NNC(=S)Nc1ccc(Cl)cc1Cl)c1cccnc1,?,nt,i,nt,i,i
O=C(Nc1ccc2nc(-c3cccs3)c(-c3cccs3)nc2c1)N1CCOCC1,5.2µM,i,i,i,i,i
Cc1cc2cc(CNC(=O)Nc3ccccc3)ccc2n1C,i,?,?,i,?,i
C/C(=N\NC(=O)c1cccs1)c1c(O)cc(C)oc1=O,?,4.5µM,3.5µM,5µM,i,i
O=C(CCc1ccc(S(=O)(=O)N2CCOCC2)cc1)Nc1ccccc1F,i,nt,i,nt,i,i
CCC(CC)C(=O)Nc1nnc(-c2cccs2)s1,?,i,i,i,?,i
CCOC(=O)c1ccc(NCCOC)c([N+](=O)[O-])c1,?,i,13µM,i,i,i
COc1ccc2[nH]c(C(=O)NCCCN3CCCC3=O)c(C)c2c1,?,i,i,i,i,i
COc1cccc(C(=O)CC(=O)C(=O)Nc2cccc([N+](=O)[O-])c2C)c1,i,14.1µM,i,?,i,i
CCCc1nnc(NC(=O)CCC(=O)NCc2ccc(Cl)cc2Cl)s1,?,i,i,i,i,i
CCCOc1cccc(C(=O)Nc2ccc3c(c2)OCCO3)c1,?,i,7.9µM,i,i,?
O=S1(=O)N=C(N/N=C/c2ccccn2)c2ccccc21,i,?,i,?,?,i
Cc1[nH]c2ccc(-c3n[nH]c(=S)n3-c3ccccc3)cc2c1C,i,7.9µM,i,?,i,i
C/C(=N/NC(=O)c1cc2ccccc2cc1O)c1ccco1,?,?,i,?,i,i
CC(=O)c1c(C)[nH]c(C(=O)OCCCCN2C(=O)c3ccccc3C2=O)c1C,6.5µM,?,i,8.9µM,i,i
CC(=O)N1N=C(c2ccccc2)OC1c1ccc([N+](=O)[O-])s1 (centres undefined),?,12.6µM,i,?,i,i
O=C(NC1CCN(C(=O)N2c3ccccc3Sc3ccccc32)CC1)c1ccco1,23µM,i,i,?,i,i
COc1ccccc1NS(=O)(=O)c1ccc(C(=O)NCC(c2ccccc2OC)N(C)C)cc1 (centres undefined),i,i,i,i,i,i
SMILES,ELG1 repair inh,RORgamma inh,BRCA1 expr act,VP16 counter,p53 reactivation,Giardia killer
CCN(c1ccccc1)S(=O)(=O)c1cccc(C(=O)Nc2cccc(C)n2)c1,nt,nt,i,nt,nt,nt
CCOc1cc(CNC(CC)CO)ccc1OCC(=O)Nc1cccc(C(F)(F)F)c1 (centres undefined),i,i,i,i,i,i
COC(=O)c1c(-c2ccc(C)cc2)csc1NC(=O)C1CC=CCC1C(=O)O (centres undefined),?,?,11µM,i,?,i
Cc1cc(NCCO)nc(-n2nc(C)cc2C)n1,i,6.3µM,i,20µM,i,i
Cc1[nH]n(S(=O)(=O)c2ccccc2)c(=O)c1N=Nc1cccc(Cl)c1,i,?,i,?,i,?
COC(=O)C1CCCCN1C(=O)c1cc(COc2cccc3cccnc23)on1 (centres undefined),i,i,i,i,i,i
Cc1cc(N/N=C/c2cccc(Cl)c2)nc(-n2nc(C)cc2C)n1,16µM,0.071µM,i,1.3µM,i,i
